JMJD2A Tudor inh – qHTS Assay for Inhibitors of JMJD2A-Tudor Domain; 390,000 tested, 4.4% active; Lysine-specific demethylase 4A (Homo sapiens), O75164; AID 504339, 2011; Potency, µM (top dose mostly 114 µM), most hits filed as inhibitors; AlphaScreen JMJD2A-Tudor / H3K4me3 peptide binding; further: nearly all actives have a fitted effect of over 50% in size
BAZ2B block – qHTS Assay for Inhibitors of BAZ2B | 360,000 tested, 4.4% active | Potency, µM (top dose mostly 114 µM), usual class: inhibitors | AlphaScreen BAZ2B-H3K14Ac peptide displacement | Bromodomain adjacent to zinc finger domain protein 2B (Homo sapiens), Q9UIF8; further: nearly all actives have a fitted effect of over 60% in size
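Inhibition is scored as reduced AlphaScreen emission. The BAZ2B/b-H3(5-23)K14Ac complex (50 nM each) in PBS pH 7.4, 0.01% Tween-20 meets compound (up to 110 uM) for 30 min at RT before bead addition.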
Sfp inh – qHTS Assay for Inhibitors of Bacillus subtilis Sfp phosphopantetheinyl transferase (PPTase); 4'-phosphopantetheinyl transferase ffp (Bacillus subtilis), Q9F4F7; Biochemical Sfp PPTase activity, qHTS; Potency, µM, hits mostly inhibitors; 310,000 tested, 3.5% active; AID 1490, 2009;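 further: the enzyme is Sfp with the accession as filed and its product quenches rhodamine fluorescence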
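Fluorescence-quenching assay: 15 nM Sfp-PPTase preincubated 15 min at room temperature with compound, then 5 uM rhodamine-CoA and 12.5 uM BHQ-2-labelled YbbR peptide added. Fluorescence (ex 525/em 598 nm) read at start and after 30 min; difference gives rate.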
L3MBTL1 block – qHTS Assay for the Inhibitors of L3MBTL1; AlphaScreen L3MBTL1–H3K9me1 peptide binding; Potency, µM (titrated, usually from 57.1 µM), usual class: inhibitors; 230,000 tested, 0.66% active; AID 485360, 2010; further: nearly all actives have a fitted effect of over 60% in size
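L3MBTL1 (50 nM) pre-complexed 30 min with biotinylated H3(1-15)K9me1 peptide (75 nM), then compounds added for 30 min at room temperature; AlphaScreen streptavidin donor/nickel chelate acceptor beads (10 ug/mL final) read after 30 min dark incubation.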
G9a block – qHTS Assay for Inhibitors of Histone Lysine Methyltransferase G9a | Histone-lysine N-methyltransferase EHMT2 (Homo sapiens), Q96KQ7 | G9a H3K9 monomethylation, AlphaScreen, 2 h | Potency, µM (series often up to 102 µM), usual class: inhibitors | 350,000 tested, 8.8% active; further: nearly all actives have a fitted effect of over 75% in size
Target sequence (Q96KQ7 913-1193 limits assumed): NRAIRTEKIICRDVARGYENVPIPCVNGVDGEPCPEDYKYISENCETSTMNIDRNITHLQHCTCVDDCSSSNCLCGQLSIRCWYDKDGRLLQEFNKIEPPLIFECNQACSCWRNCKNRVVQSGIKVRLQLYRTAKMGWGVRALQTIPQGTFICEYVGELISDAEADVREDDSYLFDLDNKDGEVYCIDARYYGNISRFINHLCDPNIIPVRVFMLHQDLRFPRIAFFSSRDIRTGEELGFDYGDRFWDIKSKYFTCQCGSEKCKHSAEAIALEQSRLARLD
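Compounds were preincubated with 20 nM G9a for 15 min, after which biotinylated H3K9 peptide (500 nM) and SAM (20 uM) started a 2 h room-temperature reaction. Monomethylated product was quantified by antibody-based AlphaScreen chemiluminescence.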
HP1b binding inh – HTS for Inhibitors of HP1-beta Chromodomain Interactions with Methylated Histone Tails; Chromobox protein homolog 1 (Homo sapiens), P83916; AlphaScreen HP1-beta / biotin-H3K9me3 peptide binding; Potency, µM (top dose mostly 114 µM), most hits filed as inhibitors; 390,000 tested, 0.56% active; AID 540317, 2011; further: nearly all actives have a fitted effect of over 70% in size
Target sequence (P83916 whole entry, looked up): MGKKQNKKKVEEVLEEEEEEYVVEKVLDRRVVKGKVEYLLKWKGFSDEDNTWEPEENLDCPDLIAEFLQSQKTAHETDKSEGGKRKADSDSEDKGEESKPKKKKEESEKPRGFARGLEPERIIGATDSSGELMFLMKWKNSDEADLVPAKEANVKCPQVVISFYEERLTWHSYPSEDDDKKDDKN
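HP1-beta protein (50 nM final) preincubated 30 min at room temperature with biotinylated H3(1-18)K9me3 peptide (50 nM) in PBS pH 7.4, 0.01% Tween-20, then compound added for 30 min. AlphaScreen streptavidin donor/nickel chelate acceptor beads (10 ug/mL final), 30 min dark, luminescence read.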
Large screens that a line does not name were inactive. A selection: hits, their analogues and other compounds. The true share with any hit is near 12%. The call rests on the fitted dose curve; in most records, active means well fitted curve in the direction sought with a large enough effect; inconclusive means small, poorly fitted or top-dose-only effect, or another doubt; inactive means no such curve, though single readings can be large; an effect the other way counts as inactive or inconclusive.

Cc1cc(C)c(OCCCNCc2ccccc2)c(Br)c1	JMJD2A Tudor inh 25µM, BAZ2B block 50µM, G9a block 13µM, HP1b binding inh inconclusive
COc1cc(C2C3C(=O)N(c4ccc(F)cc4)C(=O)C3ON2c2ccccc2)ccc1O (stereo unspecified)	none
COc1cc(C2/C(=C(\O)c3ccc4c(c3)CC(C)O4)C(=O)C(=O)N2CC2CCCO2)cc(OC)c1OC (stereo unspecified)	BAZ2B block inconclusive, G9a block 50.1µM (no result: L3MBTL1 block)
Cc1c(Cl)cccc1NC(=O)Nc1c[nH]c(=O)[nH]c1=O	none (no result: Sfp inh, L3MBTL1 block)
Cc1ccsc1/C=N/n1c(-c2cccnc2)n[nH]c1=S	JMJD2A Tudor inh 4.47µM, G9a block inconclusive
O=C(O)CC(NS(=O)(=O)c1ccc(Br)s1)c1ccccc1 (stereo unspecified)	none (no result: Sfp inh, L3MBTL1 block)
CC(=O)Nc1ccc(C(=O)Nc2nc(-c3cccnc3)cs2)cc1	Sfp inh inconclusive, G9a block 4µM
N#Cc1ccc(Nc2ccccc2)c(N)c1	none (no result: G9a block)
COc1ccc(C2N(c3ccc(C)cc3)CCN2c2ccc(C)cc2)cc1O	JMJD2A Tudor inh 28µM, BAZ2B block 32µM, G9a block 18µM (no result: L3MBTL1 block)
CCN(C(=O)c1nn(-c2ccc(OC)c(Cl)c2)c(=O)c2c1c1ccccc1n2C)c1cc(OC)ccc1OC	G9a block inconclusive (no result: BAZ2B block, Sfp inh, L3MBTL1 block)
CC(CNC(=O)C1CCN(Cc2cc3ccccc3n2Cc2ccccc2)CC1)c1ccccc1 (stereo unspecified)	none (no result: Sfp inh, L3MBTL1 block)
COc1ccc(C(=O)Nc2ccc(S(=O)(=O)N3CCCCC3)cc2)cc1OC	JMJD2A Tudor inh 79µM, HP1b binding inh inconclusive
CN(C)c1ncc2nc(-c3cccs3)c(=O)n(C[C@H]3CCCO3)c2n1	none (no result: JMJD2A Tudor inh, BAZ2B block, L3MBTL1 block, HP1b binding inh)
N#CC1(NC(=O)COC(=O)c2cc(O)c3ccccc3c2O)CCCCC1	JMJD2A Tudor inh 25µM, BAZ2B block 50µM, G9a block 4.5µM, HP1b binding inh inconclusive (no result: Sfp inh)
CC(C)Cc1ccc(CC(=O)O)cc1	Sfp inh inconclusive, G9a block 11.2µM (no result: JMJD2A Tudor inh, BAZ2B block, L3MBTL1 block, HP1b binding inh)
O=Nc1c(O)[nH]c2c(Cl)c(Cl)ccc12	none (no result: JMJD2A Tudor inh, BAZ2B block, L3MBTL1 block, G9a block, HP1b binding inh)
COc1ccc(/C=N/Nc2nc(-c3cccc(S(=O)(=O)N4CCCC4)c3)cs2)cc1OC	G9a block 13µM
COc1ccc(Cc2c(C)nn(-c3nc(C)c(C(=O)Nc4ccc(C)cc4C)s3)c2C)cc1	JMJD2A Tudor inh inconclusive (no result: Sfp inh, L3MBTL1 block)
Cc1c(C(=O)O)cccc1-c1ccc(/C=C2/NC(=O)N(c3ccccc3)C2=O)o1	G9a block inconclusive
CCN1CCN(c2cc3c(nn2)Oc2ccccc2N3C)CC1	G9a block 50.1µM
C[C@@]1(C(=O)O)NCCc2cc(O)c(O)cc21	Sfp inh 56µM (no result: JMJD2A Tudor inh, BAZ2B block, L3MBTL1 block, G9a block, HP1b binding inh)
CCN(CC)Cc1c(O)ccc2occ(C(=O)c3ccccc3)c12	none (no result: L3MBTL1 block)
CC(=O)NC(=S)Nc1ccc(NC(=S)NC(=O)c2cccs2)cc1	none (no result: L3MBTL1 block, G9a block)
CCOC(=O)C1=C(CN2CCN(c3ccc(Cl)cc3)CC2)NC(=O)NC1c1ccc(OC)cc1 (stereo unspecified)	JMJD2A Tudor inh inconclusive, BAZ2B block inconclusive (no result: Sfp inh, L3MBTL1 block)
CC(=O)C1=C(c2ccccc2)NC(=S)NC1c1ccc(O)c(O)c1 (stereo unspecified)	BAZ2B block inconclusive, L3MBTL1 block inconclusive, G9a block 8.91µM
CC1(C)CC(=O)c2cc(-c3nc(-c4ccc(Cl)cc4)cs3)c(=O)n(-c3ccc(F)cc3)c2C1	G9a block inconclusive (no result: Sfp inh, L3MBTL1 block)
CC1CCN(C(c2ccc(N(C)C)cc2)c2nnnn2Cc2ccc(F)cc2)CC1 (stereo unspecified)	JMJD2A Tudor inh inconclusive, BAZ2B block 13µM, HP1b binding inh inconclusive
